Laboratory results as given in PubChem BioAssay AID1460 (National Center for Advancing Translational Sciences (NCATS), 2008).
In all, about 270,000 compounds went through this assay and about 5,800 (2.1%) were called active. Another 16% or so got no clear call; they are omitted. Calls follow the shape of the dose curve; as a rule, active = well fitted inhibition curve with a large enough effect; inconclusive = small, poorly fitted or top-dose-only effect; inactive = flat fitted curve, though single readings scatter. The entries come from a sample that favours actives as a whole.

Molecular target: Microtubule-associated protein tau (Homo sapiens) (UniProt P10636)
Experiment: qHTS for Inhibitors of Tau Fibril Formation, Thioflavin T Binding; also: nearly all actives have a fitted effect of over 55% in size
Settings: recombinant tau K18 P301L (four-repeat tau fragment), heparin-induced fibrillization, ThT fluorescence; series mostly up to 57.4 µM; activity, negative = inhibition: at the top concentration
Source text: NIH Molecular Libraries Probe Production Network [MLPCN]
NIH Chemical Genomics Center [NCGC]
Assay Provider: Carlo Ballatore, University of Pennsylvania
The microtubule-associated protein tau is an abundant protein in the axons of neurons that stabilizes microtubules. With its ability to modulate microtubule dynamics, tau contributes directly or indirectly, to key structural and regulatory cellular functions. Particularly important is the influence tau exerts on axonal transport, which allows signaling molecules, trophic factors and other essential cellular constituents to travel along the axons. Under pathological conditions, tau becomes sequestered into insoluble aggregates called neurofibrillary tangles. This phenomenon is believed to have pathological consequences by promoting axonal transport deficits that ultimately lead to synaptic dysfunction and neuronal loss. To identify inhibitors of tau aggregation, a heparin-induced tau fibril formation assay was used that employed a recombinantly expressed fragment of tau, K18 (Q242-E372), bearing a P301L mutation (Gustke et al. 1994; Hong et al. 1998). This assay monitors tau fibrillization by Thioflavin T (ThT) fluorescence.
Gustke, N., B. Trinczek, et al. (1994). "Domains of tau protein and interactions with microtubules." Biochemistry 33(32): 9511-22.
Hong, M., V. Zhukareva, et al. (1998).
Li, W. and V. M. Lee (2006).
von Bergen, M., S. Barghorn, et al. (2001). "Mutations of tau protein in frontotemporal dementia promote aggregation of paired helical filaments by enhancing local beta-structure." J Biol Chem 276(51): 48165-74.
NCGC Assay Protocol Summary:
For screening, 2 uL/well human K18 P301L (15 uM unlabeled and 0.24 uM Alexa 594-labeled tau, final concentrations) in reagent buffer (100 mM sodium acetate pH 7) was dispensed into black solid 1536-well plates (Grenier) using a solenoid-based dispenser. Following transfer of 23 nL compound or DMSO vehicle by a pin tool, 2 uL/well heparin (20 uM final concentration) in reagent buffer was added and the plate centrifuged 15 s at 1000 RPM. Plates were incubated 6 hr at 37 C and then 1 uL/well ThT (30 uM final concentration) was added. After a 1 hr ambient incubation, the plates were read by an Envision (Perkin Elmer) to monitor ThT fluorescence (450/8 nm excitation and 510/23 nm emission).
Keywords: NIH Roadmap, MLPCN, MLI, MLSMR, NCGC, qHTS, tau, tauopathies, Alzheimer's disease, fibril, neurodegeneration, aggregation
% is scaled to controls: 0 for no effect and ±100 for the full control effect; potency is read from the fitted curve at half-maximal effect.

Sequence of Microtubule-associated protein tau (Homo sapiens) (P10636 561-689 P618L limits assumed): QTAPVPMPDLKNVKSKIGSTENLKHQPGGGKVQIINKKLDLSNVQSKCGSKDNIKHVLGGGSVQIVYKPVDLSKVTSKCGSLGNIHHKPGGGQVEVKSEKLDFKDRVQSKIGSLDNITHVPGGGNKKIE

activity, negative = inhibition, inactive:
COc1ccc(Cn2c(=O)cc(C)[nH]c2=S)cc1 -15.3%
Cc1cccc(C(=O)NNC(=O)c2cccc([N+](=O)[O-])c2)c1 -1.12%
O=[N+]([O-])c1cccc2ncccc12 6.12%
CCCCNC(=O)CSc1nc2cc3c(cc2c(=O)n1CCCCCC(=O)NCc1ccc2c(c1)OCO2)OCO3 -5.94%
O=C(CCCN1C(=O)/C(=C\c2ccccc2)SC1=S)Nc1ccccc1O -12.1%
COc1ccc(CNC(=O)CSc2n[nH]c(-c3ccc(F)cc3)n2)cc1 -4.28%
CCOC(=O)c1[nH]c(C)c(CCC(=O)NCc2ccccc2C)c1C 4.91%
CCc1ccccc1NC(=O)CSc1nnc(-c2ccccc2)c(-c2ccccc2)n1 -10.8%
Cn1ccc2cc(S(=O)(=O)N3CCCC(C(=O)NCc4ccccc4F)C3)ccc21 (stereo unspecified) 4.83%
Cc1ccccc1-n1c(C)cc(/C=C2\NC(=O)NC2=O)c1C -0.6%
Cc1ccc(NC(=O)c2oc3ccccc3c2NC(=O)Cc2cccs2)cc1 1.47%
Cc1nnc(SCc2cc(=O)c3cc(F)ccc3[nH]2)n1C -1.18%
COCCNC(=O)CSc1c(C)cnc2c1c(=O)n(C)c(=O)n2C -7.06%
Cc1ccc(S(=O)(=O)n2nc(C)c(S(=O)(=O)N3CCCCCC3)c2C)cc1 5.02%
Oc1ccc(/C=N/NC2=NCCCCC2)c(O)c1 -11.4%
COC(=O)c1cc(S(=O)(=O)N2CCN(c3cc(Cl)ccc3C)CC2)c[nH]1 7.65%
CCOc1ccc(C(c2c(C)[nH][nH]c2=O)c2c(C)[nH][nH]c2=O)cc1OCC -16.1%
O=C(NC1CC(=O)N(c2ccccc2)C1)c1ccco1 (stereo unspecified) 4.55%
COc1cc(COCC(O)CN2CCN(Cc3ccc4c(c3)OCO4)CC2)cc(OC)c1OC (stereo unspecified) -0.845%
O=C(CSc1ccc([N+](=O)[O-])cn1)Nc1ccc(N2CCOCC2)cc1 7.95%
Cc1ccc(C(=O)NC(=S)Nc2ccccc2C)cc1 1.33%
Cc1ccc(C)c(N2CCN(c3ccc4cc(S(=O)(=O)N5CCC(C)CC5)ccc4n3)CC2)c1 0.595%
CCCc1nn2c(=O)cc(COC(=O)c3ccc(NC(=O)C(C)Oc4ccccc4)cc3)nc2s1 (stereo unspecified) -5.44%
CC(c1ccco1)N(C(=O)COc1ccccc1[N+](=O)[O-])c1ccccn1 (stereo unspecified) -4.05%
Cc1cccc(C(=O)Nc2nnc(Cc3c[nH]c4ccccc34)s2)c1 -17.2%
CCOc1ccc(OCC)c(NC(=O)CN(c2ccc(C)cc2)S(=O)(=O)c2c(C)n[nH]c2C)c1 -14.9%
COc1ccc(-c2ccc(=O)n(CC(=O)Nc3ccc(Br)cc3F)n2)cc1 -0.585%
Cc1c(Cl)cccc1NC(=O)C(=O)NCCc1csc2nc(-c3ccccc3F)nn12 1.36%
COc1ccc(N2CCN(C(=O)CSc3ncnc4c3cnn4-c3ccc(OC)cc3)CC2)cc1 -11.1%
Cc1ccc(Nc2ccc3cc(S(=O)(=O)N4CCCCC4)ccc3n2)cc1F 1.9%
N#Cc1cc([N+](=O)[O-])ccc1Oc1cccc(/C=N/NC(=O)c2ccc(Cl)cc2)c1 -6.07%
CCOc1ccccc1C(=O)Nc1ccc(S(=O)(=O)N2CCCCC2c2cccnc2)cc1 (stereo unspecified) 8.63%
CC(=O)N(C)c1ccc(NC(=O)C(F)(F)F)cc1 -4.07%
Cc1ccc2nc(CNC(=O)c3ccccc3)[nH]c2c1 -7.98%
Cc1cc(/C=C2/C(=N)N3C(=NC2=O)SN=C3S(C)(=O)=O)c(C)n1-c1ccccc1 -16.2%
Cc1ccc(CNC(=O)CCc2c(C)nn(-c3ccc(N4CCCC4)nn3)c2C)cc1 -9.71%
CCOc1ccc2nc(N3CCCC(C(=O)Nc4cc(C)ccc4C)C3)sc2c1 (stereo unspecified) -8.84%
CCC(=O)N1c2ccccc2CC1C(=O)N1CCN(c2cccc(OC)c2)CC1 (stereo unspecified) 5.58%
COC(=O)c1scc(-c2ccccc2)c1S(=O)(=O)Nc1ccccc1 -4.33%
Cc1cc(OC(C)C(=O)Nc2sc3c(c2C(N)=O)CCCC3)ccc1Cl (stereo unspecified) -10.9%
CC(Nc1ccc(-c2nc(-c3ccco3)no2)cc1[N+](=O)[O-])c1ccccc1 (stereo unspecified) -14.2%
COc1ccc(/C=C2\SC(=S)N(CC(=O)NNC(=O)c3ccncc3)C2=O)cc1 -17.1%
CCc1nc(NCCO)c(C#N)c2c1CCCC2 -1.9%
CN(C)CCCN(C(=O)COc1ccccc1)c1nc2c(Cl)cccc2s1 3.98%
COc1ccc(NC(=O)c2cc3cc(C)ccc3n2C)cc1 -5.29%
CC(C)(C)c1ccc(C(=O)Nc2ccc3c(c2)CCCN3C(=O)c2cccs2)cc1 -12.8%
CCOc1ccc(CNC(=O)c2ccc3nc(CC)c(CC)nc3c2)cc1OC 0.219%
CNC(=O)CN1C(=O)c2cccnc2Sc2ccccc21 -4.1%
CC(C)CC(=O)NCC(c1ccc2c(c1)OCO2)N1CCN(c2ccc(F)cc2)CC1 (stereo unspecified) -1.35%
COc1ccc(CCNc2ncnc3onc(-c4ccc(Cl)cc4)c23)c(OC)c1 -0.33%
O=C(CN1C(=O)COc2ccc(S(=O)(=O)N3CCCCCC3)cc21)N1CCN(c2cccc(C(F)(F)F)c2)CC1 -6.43%
COc1ccc(C)cc1N(C)C(=O)c1c(C)oc2ncnc(N3CCOCC3)c12 -4.51%
COc1cc(C(=O)NCCS(=O)(=O)N2CCN(c3ccccc3)CC2)cc(OC)c1OC 3.32%
O=C(NC(Nc1nc2ccc([N+](=O)[O-])cc2s1)(C(F)(F)F)C(F)(F)F)c1ccccc1 -14.9%
CC(=O)c1ccc(NC(=O)c2nc(-c3ccc(C)cc3)n3c2CCCCC3)cc1 -9.51%
CCOC(=O)c1cccc(NC(=O)c2cc(S(=O)(=O)N3CCCC(C)C3)cn2C)c1 (stereo unspecified) 3.72%
CC1CCN(S(=O)(=O)c2ccc3c(ccn3CCC(=O)NCc3ccc(N(C)C)cc3)c2)CC1 -18.4%
c1ccc(Nc2n[nH]nc2-c2ccccc2)cc1 -6.37%
CCC(C)(C)NC(=O)C1c2ccccc2Oc2ccccc21 -0.856%
CCOc1cccc(NC(=O)c2ccc(F)c(S(=O)(=O)N(CC)c3cccc(C)c3)c2)c1 5.24%
CCc1nc2onc(C)c2c(=O)n1CC(=O)O 3.12%
COC(=O)C1=C(C)N(c2ccc(Br)cc2)C(=O)/C1=C\c1ccco1 3.15%
COc1ccc(NC(=O)CN2CCCN(Cc3ccccc3)S2(=O)=O)cc1 6.18%
CCN1CCc2nc(NC(=O)c3cc(F)c(F)cc3Cl)sc2C1 7.9%
COc1ccc(NC(=O)CSc2nccn2Cc2ccc3c(c2)OCO3)cc1 -11.5%
CC1CCCCN1CCCNC(=O)Cn1ncc2c([nH]c3ccccc32)c1=O (stereo unspecified) -18.3%
Cc1nc2cc(NC(=O)CSc3nc4c(C)cccc4cc3C#N)ccc2s1 -13.9%
COc1ccc(Cl)cc1NC(=O)CCn1c(=O)c2cccn2c2ccccc21 -13.7%
CCOC(=O)C1=NOC(Cn2cc(C(C)=O)c(=O)[nH]c2=O)C1 (stereo unspecified) 0.727%
O=c1cc(CSc2ncn[nH]2)[nH]c2ccc(F)cc12 -1.06%
CC1CCCN(c2nc3c(S(=O)(=O)c4ccc(C(C)C)cc4)nnn3c3ccsc23)C1 (stereo unspecified) 4.44%
COc1cc(-c2noc(-c3ccc(N4CCCC4)c([N+](=O)[O-])c3)n2)cc(OC)c1OC 1.35%
CCOCCc1nn2c(=O)cc(COC(=O)CNC(=O)c3ccc(C(C)(C)C)cc3)nc2s1 -14%
Cc1ccc(C(=O)NCCNC(=O)c2ccccc2)cc1 -12.8%
Cc1ccc(/C=C/C(=O)Nc2cc(S(=O)(=O)N3CCCCCC3)ccc2OCC(F)(F)F)o1 9.07%
COC(=O)c1ccccc1NC(=O)C(Cc1ccccc1)N1Cc2ccccc2C1=O (stereo unspecified) -8.51%
Cc1ccc(N2CC(NC(=O)Cc3cccs3)CC2=O)cc1 (stereo unspecified) -5.96%
Cc1ccccc1CN1CCC(CNC(=O)c2cc3ccc4cccnc4c3[nH]2)CC1 3.15%
CCOC(=O)Cc1csc(NC(=O)CSc2ccc(Br)cc2)n1 5.76%
O=C(CN1CCN(c2ccccn2)CC1)N1CCc2ccccc21 -14.3%
CCOC(=O)C1=C(C)NC(=O)NC1c1ccccc1 (stereo unspecified) -5.11%

Potency, active:
O=[N+]([O-])c1ccc(N/N=C/c2ccccc2)cc1 3.55 µM
CCc1ccc(NC(=O)c2sc3nc4c(cc3c2N)CN(CC)CC4)cc1 10 µM
O=[N+]([O-])c1cc(Cl)cc(/C=N/NC(=S)Nc2cc(S(=O)(=O)N3CCOCC3)ccc2Cl)c1O 3.16 µM
O=C(Nc1ccccc1Cl)/C(Cl)=C(\Cl)S(=O)c1ccccc1 (stereo unspecified) 2.82 µM
COc1ccc2nc(Nc3nc4cc5c(cc4s3)OCCO5)sc2c1 3.55 µM
CCOc1ccc(N=C2NC(=O)S/C2=C\c2ccc(O)cc2)cc1 3.55 µM
CCS(=O)(=O)c1cc([N+](=O)[O-])c(Sc2ccccc2N)s1 10 µM
COC(=O)c1[nH]c2ccc(Br)cc2c1NC(=O)Oc1ccccc1 15.8 µM
CCOC(=O)C1=NO[C@@]2(C=C(Br)C(=O)[C@H]3O[C@H]32)C1 15.8 µM
CCCOc1ccc(Cn2c(O)cc(=O)[nH]c2=O)cc1 25.1 µM
Cc1cccc(C2C3=C(CCCC3=O)N=C3c4ccccc4C(=O)C32)c1 (stereo unspecified) 14.1 µM
Cc1cc(C(=O)N/N=C/c2ccc(N3CCOCC3)cc2)c(C)o1 3.98 µM
CCOC(=O)CC1C(=O)NCCN1c1nc2c(C)cccn2c(=O)c1/C=C1\SC(=S)N(C(C)CC)C1=O (stereo unspecified) 7.94 µM
CN(C)c1ccc(N/C=C/C(=O)C(F)(F)F)cc1 10 µM
CCCCCCC(=O)Nc1nc(C)c(-c2csc(Nc3cccc(OC)c3)n2)s1 7.94 µM
C/C(=C\c1ccccc1)C1NC(=O)c2c(sc3c2CCCC3)N1 (stereo unspecified) 3.55 µM
O=[N+]([O-])c1cc(Br)c(O)c(/C=N/Nc2nc3ccccc3s2)c1 4.47 µM
O=c1[nH]n2c(=O)c3c([nH]c2c1N=Nc1ccccc1)CCC3 3.16 µM
Cc1coc2c(O)cc3c(c12)OC1(N2CCCCC2)C(=O)NCCCC31 (stereo unspecified) 15.8 µM

Potency, inactive:
CCCOc1cccc(C(=O)Nc2cccc(NC(=O)c3ccc(C(C)(C)C)cc3)c2)c1
